HT1080 IDH1KD tx – toxicity to HT-1080 IDH1 knockdown cells (counter line) | Potency, µM (titrated, usually from 46.1 µM), for the others: top-dose activity, negative = toxicity, hits mostly cytotoxic | HT-1080 IDH1 knockdown viability, ATP luminescence, 48 h | actives 2% (n = 360,000);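 further: potency means the concentration at half of the fitted maximal effect; 0% = DMSO wells and -100% = cell-free medium wells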
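Viability of IDH1-knockdown HT-1080 fibrosarcoma cells was assessed by CellTiter-Glo after 48 h at 37 °C with titrated compound; concentration-effect curves were classified by fit quality and response size.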
IL-1B inflam inh – inhibitors of inflammasome signaling (IL-1 beta secretion). THP-1 LPS/ATP IL-1B secretion, AlphaLISA, 16 h; stronger effect = lower value. activity change, % at 57.5 µM. actives 4.7% (n = 360,000); in the data active means activity change below about -50%; inconclusive means mostly about -30% to -49%
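Secreted IL-1B measured by AlphaLISA bead assay after 16 h compound exposure of THP-1 cells; compounds (final up to 57.5 uM) added 1 h before LPS (250 ng/mL) and ATP (1.25 mM) stimulation; lower signal means less secretion.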
ELG1 repair inh – inhibitors of ELG1-dependent DNA repair in HEK293T cells | HEK293T ELG1-luciferase reporter, luminescence, 16 h; DNA damage induced by 5-fluorouridine | Potency, µM (doses to about 46.1 µM), inactives show at the highest dose activity change, negative = inhibition, usual class: inhibitors | actives 2.3% (n = 330,000); further: potency means the concentration at half of the fitted maximal effect; nearly all actives have a fitted effect of over 55% in size
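Step one: seed 2,000 cells per well. Step two: pin-transfer compound or DMSO alongside 5-fluorouridine. Step three: incubate 16 hr, 37 °C, 5% CO2. Step four: add ONE-Glo, wait 30 min, read luminescence.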
HT1080NT lethal – kills 2HG-producing HT-1080-NT fibrosarcoma cells | HT-1080-NT fibrosarcoma viability, CellTiter-Glo ATP luminescence, 48 h | Potency, µM (highest dose often 46.1 µM), without a hit: top-dose activity, negative = less viability, usual class: cytotoxic | actives 1.6% (n = 360,000);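 further: NT is the 2HG producing partner of a matched IDH1 knockdown line; potency means the concentration at half of the fitted maximal effect; 0% = DMSO-treated cells and -100% = media-only wells without cells; nearly all actives have a fitted effect of over 55% in size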
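Luminescent CellTiter-Glo readout after 48 hours of compound exposure at 37 degrees C defined viability of HT-1080-NT cells. Activity was normalized to DMSO wells and cell-free media wells; concentration-response curves were fitted and assigned curve classes.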
DT40 TDP1 no CPT – qHTS for Inhibitors of human tyrosyl-DNA phosphodiesterase 1 (TDP1): qHTS in cells in absence of CPT. Potency, µM (highest dose often 46.2 µM), without a hit: at the highest dose activity change, negative = growth inhibition, most hits filed as inhibitors. actives 15% (n = 420,000). DT40 Tdp1-/- hTDP1 cells, no CPT, ATP luminescence, 48 h; further: potency means the concentration at half of the fitted maximal effect; nearly all actives have a fitted effect of over 55% in size
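No-CPT arm: Tdp1-/-;hTDP1 DT40 cells (400/well) plus compounds, incubated ≥48 hr at 37 °C. Readout CellTiter-Glo luminescence.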
DT40 TDP1 CPT – growth inhibition of DT40 Tdp1-/-;hTDP1 cells with camptothecin (screen for TDP1 inhibitors) | actives 12% (n = 420,000) | chicken DT40 Tdp1-/-;hTDP1 cells + 20 nM CPT, ATP luminescence, 48 h | Potency, µM (top dose mostly 46.2 µM), inactives show top-dose activity change, negative = growth inhibition, actives largely listed as inhibitors; further: potency means the concentration at half of the fitted maximal effect; nearly all actives have a fitted effect of over 55% in size
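Cell growth measured by CellTiter-Glo luminescence after a minimum 48 h, 37 C compound exposure with 20 nM CPT in Tdp1-knockout DT40 cells stably expressing hTDP1, seeded 400/well; qHTS titration format.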
* = called active by the depositor. The list is not random: actives were taken first. Their share in the collection is about 19%. Unless noted, the call rests on the fitted dose curve; in most records, active means well fitted curve in the direction sought with a large enough effect; inconclusive means small, poorly fitted or top-dose-only effect, or another doubt; inactive means no such curve, though single readings can be large; an effect the other way counts as inactive or inconclusive. Unless noted, on the % scale 0 is the no-effect control and ±100 the full control effect.

Screening CCOC(=O)CC(=O)NC(C)(C)CCCCC(C)(C)NC(=O)CC(=O)OCC returned HT1080 IDH1KD tx 8%, IL-1B inflam inh 0, ELG1 repair inh -1%, HT1080NT lethal 13%, DT40 TDP1 no CPT -15% and DT40 TDP1 CPT -5%.
COc1ccc(C(=O)Nc2nc3ccccc3[nH]2)cc1S(=O)(=O)N1CCCC1 was read as HT1080 IDH1KD tx -2%, IL-1B inflam inh -21, ELG1 repair inh -1%, HT1080NT lethal 4%, DT40 TDP1 no CPT inconclusive and DT40 TDP1 CPT -35%.
For Cn1cnc2nc(Cl)nc(Cl)c21 the results were HT1080 IDH1KD tx inconclusive, IL-1B inflam inh -93*, HT1080NT lethal inconclusive, DT40 TDP1 no CPT 1.2µM* and DT40 TDP1 CPT 1.6µM*.
Cc1c(C(=O)OCCOc2ccccc2)[nH]c2c1C(=O)CC(c1ccccc1Cl)C2 (stereo not drawn) was read as DT40 TDP1 no CPT 1.5µM* and DT40 TDP1 CPT 1.5µM*.
For O=C(CN1N=C(c2ccccc2)CCC1=O)NCc1ccc(F)cc1Cl the results were DT40 TDP1 no CPT inconclusive and DT40 TDP1 CPT -28%.
CCOc1ccc2c(c1)sc1nc(=O)n(-c3ccc(Cl)c(Cl)c3)c(=O)n12 was read as DT40 TDP1 no CPT -12% and DT40 TDP1 CPT -6%.
For Cc1cccc(N2CCN(C(=O)c3ccc4c(c3)OCCO4)CC2C)c1 (stereo not drawn) the results were HT1080 IDH1KD tx 13%, IL-1B inflam inh 15, ELG1 repair inh 10%, HT1080NT lethal 15%, DT40 TDP1 no CPT -2% and DT40 TDP1 CPT 30%.
For CCOCCCn1c(SCC(=O)NCc2ccco2)nc2c(sc3ccccc32)c1=O the results were HT1080 IDH1KD tx 3%, IL-1B inflam inh 58, ELG1 repair inh 16µM*, HT1080NT lethal 0%, DT40 TDP1 no CPT inconclusive and DT40 TDP1 CPT inconclusive.
`CC(=C\C(=O)O)/C(=C/c1ccco1)C(=O)O` gave HT1080 IDH1KD tx 5%, IL-1B inflam inh 12, ELG1 repair inh 12%, HT1080NT lethal 19%, DT40 TDP1 no CPT 20% and DT40 TDP1 CPT -16%.
Screening Cc1ccc(Cl)cc1NC(=S)NN returned HT1080 IDH1KD tx inconclusive, IL-1B inflam inh 26, ELG1 repair inh -4%, HT1080NT lethal inconclusive, DT40 TDP1 no CPT inconclusive and DT40 TDP1 CPT inconclusive.
Screening CCNc1ncc2nc(-c3cc(F)cc(F)c3)c(=O)n(C)c2n1 returned DT40 TDP1 no CPT -1% and DT40 TDP1 CPT -6%.
C=CCn1c(N)c(C(=O)Nc2ccc(C)cc2)sc1=S was read as HT1080 IDH1KD tx -18%, IL-1B inflam inh -25, ELG1 repair inh inconclusive, HT1080NT lethal 0%, DT40 TDP1 no CPT 5% and DT40 TDP1 CPT -3%.
Screening CCOc1ccccc1N1CC(O)=C(c2nc3ccccc3s2)C1=N returned HT1080 IDH1KD tx 2.8µM*, IL-1B inflam inh 13, ELG1 repair inh 16µM*, HT1080NT lethal 2.8µM*, DT40 TDP1 no CPT 4.1µM* and DT40 TDP1 CPT 3.3µM*.
For C=CCN1C(=O)SC(Cc2cccc(OC)c2O)C1=O (stereo not drawn) the results were HT1080 IDH1KD tx 13%, IL-1B inflam inh -5, ELG1 repair inh 0%, HT1080NT lethal 15%, DT40 TDP1 no CPT -8% and DT40 TDP1 CPT 5%.
For CC1=C(C#N)C(c2cn(-c3ccccc3)nc2-c2cccs2)C(C#N)=C(C)N1 the results were HT1080 IDH1KD tx inconclusive, IL-1B inflam inh -90*, ELG1 repair inh -24%, HT1080NT lethal inconclusive, DT40 TDP1 no CPT -24% and DT40 TDP1 CPT -18%.
`COc1ccccc1Nc1nn2c(=O)c3ccc(C(=O)NCc4ccc(F)cc4)cc3nc2s1` gave DT40 TDP1 no CPT 2.3µM* and DT40 TDP1 CPT 3.7µM*.
For CCCCNC(=O)O[C@@H]1C[C@H]2CCC(=O)N3CC[C@@H](C1)[C@@H]23 the results were HT1080 IDH1KD tx 10%, IL-1B inflam inh -6, ELG1 repair inh 8%, HT1080NT lethal 15%, DT40 TDP1 no CPT -3% and DT40 TDP1 CPT inconclusive.
C=CCc1cc(Cl)ccc1OC(=O)Nc1cccc(Cl)c1 was read as HT1080 IDH1KD tx -17%, IL-1B inflam inh -13, ELG1 repair inh -8%, HT1080NT lethal -16%, DT40 TDP1 no CPT inconclusive and DT40 TDP1 CPT inconclusive.
Screening CCc1ccc(NC(=O)Cn2c(=O)n(-c3ccc(OC)cc3)c(=O)c3ccc(C(=O)NCc4ccc(C)cc4)cc32)cc1 returned DT40 TDP1 no CPT 7.3µM* and DT40 TDP1 CPT 10µM*.
For COc1cc(/C=N/NC(=S)Nc2cccc(C(=O)O)c2)cc(OC)c1OC the results were HT1080 IDH1KD tx 7%, IL-1B inflam inh 19, ELG1 repair inh 14%, HT1080NT lethal 7%, DT40 TDP1 no CPT -5% and DT40 TDP1 CPT 8%.
O=C(NCC(=O)N(c1ccccc1F)C(C(=O)NC1CCCC1)c1cccnc1)c1ccco1 (stereo not drawn) was read as HT1080 IDH1KD tx 13%, IL-1B inflam inh 26, ELG1 repair inh 10%, HT1080NT lethal 2%, DT40 TDP1 no CPT 16% and DT40 TDP1 CPT 10%.
`CN(C)c1ncnc2sc(-c3ccccc3)cc12` gave HT1080 IDH1KD tx -27%, IL-1B inflam inh -55*, ELG1 repair inh inconclusive, HT1080NT lethal -8%, DT40 TDP1 no CPT -23% and DT40 TDP1 CPT inconclusive.
`CCOC(=O)N1CCN(C(=O)c2oc3ccc(S(=O)(=O)N(CC)CC)cc3c2C)CC1` gave HT1080 IDH1KD tx -11%, IL-1B inflam inh 53, ELG1 repair inh 12µM*, HT1080NT lethal 4%, DT40 TDP1 no CPT inconclusive and DT40 TDP1 CPT inconclusive.
For CCOC(=O)Cn1nnnc1C(CC)N(Cc1cccs1)Cc1cc2cc(C)ccc2[nH]c1=O (stereo not drawn) the results were HT1080 IDH1KD tx -7%, IL-1B inflam inh -8, ELG1 repair inh -14%, HT1080NT lethal -2%, DT40 TDP1 no CPT inconclusive and DT40 TDP1 CPT inconclusive.
COc1cccc(-c2cncnc2NCc2cccc(C)c2)c1 was read as DT40 TDP1 no CPT 23µM* and DT40 TDP1 CPT inconclusive.
For COc1ccc(-n2c(CN3CCN(c4ccccn4)CC3)nc3ccc([N+](=O)[O-])cc3c2=O)c(OC)c1 the results were HT1080 IDH1KD tx 0%, IL-1B inflam inh -23, ELG1 repair inh inconclusive, HT1080NT lethal -1%, DT40 TDP1 no CPT 21µM* and DT40 TDP1 CPT inconclusive.

Source: PubChem (National Center for Advancing Translational Sciences (NCATS))
